Measurements published in article PMC8159961, “Exploring protein hotspots by optimized fragment pharmacophores” (Nature Communications, 2021).

Target: histone methyltransferase SET domain containing 2 (SETD2) (Homo sapiens, UniProt Q9BYW2)
Test: primary screen, binary call; higher = more effect of the substance; call rule not given here
Method: The Chemiluminescence assay evaluates SETD2 specific tri -methylation activity towards histone H3K36. The kit consist s of recombinant SETD2, S-adenosylmethionine and a specific H3K36me3 antibody and was performed according to the manufacturer’s protocol (Catalo g- No. 52060, https://bpsbioscience.com/setd2 -chemiluminescent-assay-kit-52060). Values were blank corrected and normalized . Enzymatic activities were calculated relative to the positive control of the kit (full enzymatic activity) and to the known SET doma in inhibitor Sinefungin28 used as negative control (complete enzymatic activity inhibition). Compounds used were diluted in DMSO.

Chain of histone methyltransferase SET domain containing 2 (SETD2) (Q9BYW2 whole entry, looked up, the tested form may be a part): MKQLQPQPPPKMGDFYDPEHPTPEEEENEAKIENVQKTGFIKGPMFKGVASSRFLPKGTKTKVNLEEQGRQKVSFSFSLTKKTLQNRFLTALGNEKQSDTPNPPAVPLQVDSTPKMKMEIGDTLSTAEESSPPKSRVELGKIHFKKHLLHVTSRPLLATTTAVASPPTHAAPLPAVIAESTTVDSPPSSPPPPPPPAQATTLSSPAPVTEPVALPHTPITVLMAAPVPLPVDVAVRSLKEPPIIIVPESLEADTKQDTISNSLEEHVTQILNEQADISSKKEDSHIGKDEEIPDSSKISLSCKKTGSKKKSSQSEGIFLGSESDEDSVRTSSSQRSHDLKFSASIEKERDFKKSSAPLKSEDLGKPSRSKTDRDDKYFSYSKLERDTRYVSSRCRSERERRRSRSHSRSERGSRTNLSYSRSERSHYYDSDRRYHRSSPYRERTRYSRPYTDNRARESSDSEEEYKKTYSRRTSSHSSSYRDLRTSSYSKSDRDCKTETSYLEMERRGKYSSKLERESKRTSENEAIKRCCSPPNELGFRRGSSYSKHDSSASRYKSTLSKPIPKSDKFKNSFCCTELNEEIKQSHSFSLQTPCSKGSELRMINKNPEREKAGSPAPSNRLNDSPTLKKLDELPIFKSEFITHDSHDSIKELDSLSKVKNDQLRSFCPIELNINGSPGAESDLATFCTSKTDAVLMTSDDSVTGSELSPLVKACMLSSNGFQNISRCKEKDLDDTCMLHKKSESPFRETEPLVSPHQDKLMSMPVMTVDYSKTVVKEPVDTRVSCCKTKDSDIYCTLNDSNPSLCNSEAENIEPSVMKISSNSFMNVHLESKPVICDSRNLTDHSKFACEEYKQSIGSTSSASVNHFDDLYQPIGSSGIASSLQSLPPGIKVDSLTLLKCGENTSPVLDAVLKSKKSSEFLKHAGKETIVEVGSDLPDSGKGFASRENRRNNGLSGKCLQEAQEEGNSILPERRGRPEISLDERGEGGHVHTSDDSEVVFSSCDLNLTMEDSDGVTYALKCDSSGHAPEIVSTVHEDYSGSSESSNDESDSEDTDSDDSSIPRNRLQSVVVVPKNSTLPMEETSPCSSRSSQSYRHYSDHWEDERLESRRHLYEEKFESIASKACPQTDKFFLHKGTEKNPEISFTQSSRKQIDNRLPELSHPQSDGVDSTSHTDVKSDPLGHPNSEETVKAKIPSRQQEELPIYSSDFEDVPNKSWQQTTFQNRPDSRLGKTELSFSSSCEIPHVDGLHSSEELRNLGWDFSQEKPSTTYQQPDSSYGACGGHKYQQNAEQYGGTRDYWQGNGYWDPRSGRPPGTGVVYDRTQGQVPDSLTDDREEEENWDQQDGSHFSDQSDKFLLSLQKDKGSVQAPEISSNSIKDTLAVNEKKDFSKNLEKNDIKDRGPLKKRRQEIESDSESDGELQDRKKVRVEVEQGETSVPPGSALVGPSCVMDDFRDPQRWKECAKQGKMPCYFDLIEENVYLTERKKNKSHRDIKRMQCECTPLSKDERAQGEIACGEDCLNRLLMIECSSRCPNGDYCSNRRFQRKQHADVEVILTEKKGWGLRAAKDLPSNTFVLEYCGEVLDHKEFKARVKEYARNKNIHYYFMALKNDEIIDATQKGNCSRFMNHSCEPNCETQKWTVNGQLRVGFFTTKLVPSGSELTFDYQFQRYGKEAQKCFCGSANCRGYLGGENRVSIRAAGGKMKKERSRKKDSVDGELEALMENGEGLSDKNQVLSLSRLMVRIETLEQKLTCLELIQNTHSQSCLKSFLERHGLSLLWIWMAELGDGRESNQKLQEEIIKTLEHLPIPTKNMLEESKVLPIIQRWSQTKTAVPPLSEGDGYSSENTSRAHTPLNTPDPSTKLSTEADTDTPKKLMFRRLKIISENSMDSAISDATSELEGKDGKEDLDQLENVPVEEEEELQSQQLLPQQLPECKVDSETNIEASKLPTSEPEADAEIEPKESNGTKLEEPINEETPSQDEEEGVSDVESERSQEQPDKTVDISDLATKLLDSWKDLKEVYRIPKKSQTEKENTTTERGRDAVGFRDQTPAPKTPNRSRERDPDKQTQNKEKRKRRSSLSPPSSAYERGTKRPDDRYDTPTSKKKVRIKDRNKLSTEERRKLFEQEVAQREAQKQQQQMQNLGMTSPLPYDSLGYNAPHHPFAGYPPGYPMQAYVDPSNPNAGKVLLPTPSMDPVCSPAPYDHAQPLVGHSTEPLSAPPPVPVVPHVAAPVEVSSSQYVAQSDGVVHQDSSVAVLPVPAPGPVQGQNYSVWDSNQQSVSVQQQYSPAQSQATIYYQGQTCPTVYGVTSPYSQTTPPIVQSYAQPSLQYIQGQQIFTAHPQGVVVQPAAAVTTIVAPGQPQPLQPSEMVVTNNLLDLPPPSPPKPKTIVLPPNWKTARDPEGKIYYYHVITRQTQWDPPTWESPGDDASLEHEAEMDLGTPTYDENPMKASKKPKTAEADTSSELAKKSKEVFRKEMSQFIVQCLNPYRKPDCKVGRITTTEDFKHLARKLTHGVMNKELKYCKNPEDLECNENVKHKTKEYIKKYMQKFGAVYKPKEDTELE

SETD2, inactive:
O=C(CN1CCCC1)c1ccccc1Cl 0
O=C1CSC(Nc2ccc(F)cc2)=N1 0
O=C1CNCCN1c1ccccc1 0
NC1CCc2ccccc21 (centres unmarked) 0
FC1(F)CNCC(F)(F)O1 0
CN1CC(=O)NC1=O 0
Cc1cc(C)c2c(=O)[nH]n(C)c2n1 0
CCn1cnc2ccccc21 0
CS(=O)(=O)c1ccc(N2CCNCC2)cc1 0
c1ccc2sc(N3CCNCC3)nc2c1 0
Cc1ccc(CCNc2ccccc2)cn1 0
